Source: PubChem BioAssay (Tox21)
Records with an inconclusive call do not appear. Activity calls are given as the source filed them. Unless noted, calls follow the shape of the dose curve; as a rule, active = well fitted curve in the direction sought with a large enough effect in the repeat runs; inconclusive = weak or mixed curves; inactive = no such curve, though single readings can be large; an effect the other way counts as inactive or inconclusive.

Experiments:
[1] = A CellTox Green Cytotoxicity Assay to monitor cytotoxicity in HepG2 cells - 8 hour (AID 1224890); also: nearly all actives have a fitted effect of over 45% in size
Summary of the method: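 Measurements at 0, 8, 16, 24, 32 and 40 h of treatment captured CellTox Green fluorescence in HepG2 cells that had been co-plated with reagent and preincubated 5 h at 37 C/5% CO2.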

[2] = qHTS assay to identify small molecule antagonists of the estrogen receptor alpha (ER-alpha) signaling pathway using the BG1 cell line in the presence of 0.1 nM 17-beta-estradiol - cell viability counter screen (AID 1259241); also: nearly all actives have a fitted effect of over 40% in size
Summary of the method: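 The cell line endogenously expresses full-length ER-alpha and carries four EREs driving luciferase. Cells are cultured 5 days hormone-free, treated 22 hr with compounds and 0.1 nM estradiol, then viability is read by fluorescence.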

[3] = qHTS assay to identify small molecule antagonists of the androgen receptor (AR) signaling pathway using the MDA cell line in the presence of 0.5 nM R1881 - cell viability counter screen (AID 1259242); also: nearly all actives have a fitted effect of over 45% in size
Summary of the method: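 Concentration-response screen of compounds for toxicity in MDA-kb2 reporter cells: 16 hr at 37C with 0.5 nM R1881, endpoint live-cell protease fluorescence measured in the reporter wells.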

[4] = qHTS assay to identify small molecule phospholipidosis (PLD) inducers (AID 1259344; active = well fitted curve in the direction sought with a large enough effect; an effect the other way counts as inactive or inconclusive)
Summary of the method: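 Accumulated phospholipid, stained red by LipidTOX during 24 h compound treatment of HepG2 cells at 37 C, is quantified from images as pit number and intensity, normalised per cell using Hoechst-stained nuclei.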

[5] = qHTS assay to identify small molecule HDAC inhibitors (AID 1259364);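 also: wild-type HCT-116 cells with endogenous class I/II HDAC activity; top concentration of the series differs between compounds; nearly all actives have a fitted effect of over 45% in size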
Summary of the method: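 Screening used wild-type human colon HCT-116 cells incubated overnight, dosed with compounds for 2 hours, and assayed with a homogeneous luminogenic HDAC I/II reagent for 30 minutes at room temperature.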

[6] = qHTS assay to identify small molecule HDAC inhibitors - cell viability counter screen (AID 1259365); also: series mostly up to about 92 µM; nearly all actives have a fitted effect of over 50% in size
Summary of the method: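 Viability readout: CellTiter-Glo luminescence. Wild-type HCT-116 cells, 2hr compound treatment following overnight attachment at 37 C.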

[7] = qHTS assay to identify small molecule agonists of the sonic hedgehog signaling (Shh) pathway - cell viability counter screen (AID 1259366); also: nearly all actives have a fitted effect of over 50% in size
Summary of the method: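 Viability measured fluorometrically (CellTiter-Fluor, 1hr, 37C) in 3T3 Gli1-Luc reporter cells after 23hr compound exposure within a 24hr incubation at 37C/5% CO2.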

[8] = qHTS assay to identify small molecule antagonists of the sonic hedgehog signaling (Shh) pathway - cell viability counter screen (AID 1259367); also: nearly all actives have a fitted effect of over 55% in size
Summary of the method: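 CellTiter-Fluor signal in conditioned medium-stimulated 3T3 Gli1-Luc cells, 23 hr compound exposure, 37C.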

[9] = qHTS assay to identify small molecule agonists of the sonic hedgehog signaling (Shh) pathway (AID 1259368; calls by dose curve; also: nearly all actives have a fitted effect of over 15% in size; also: potency is read from the fitted curve at half-maximal effect;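 as to activity change: NIH/3T3-derived 3T3Gli1-Luc cells carrying a stable Gli1-driven firefly luciferase reporter; series mostly up to about 92 µM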)
Summary of the method: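 Hedgehog pathway agonism scored by increased firefly luciferase luminescence in 3T3Gli1-Luc cells treated 24 hr at 37 C; detection used a 30 min room-temperature reagent incubation.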

[10] = qHTS assay to identify small molecule antagonists of the sonic hedgehog signaling (Shh) pathway (AID 1259369; calls by dose curve; also: nearly all actives have a fitted effect of over 45% in size)
Summary of the method: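 NIH/3T3 stable Gli1-Luc clone, 2,000 cells/well, 4hr settle; cpd + conditioned medium 24hr; Luc reagent 30min RT; luminescence.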

[11] = molecular target: Estrogen receptor beta (Homo sapiens) (UniProt Q92731); assay: qHTS assay to identify small molecule agonists of the estrogen receptor beta (ER-beta) signaling pathway (AID 1259377; active = well fitted activation curve with a large enough effect in the signal ratio in the repeat runs, not every such curve was filed as active; the % refers to the signal ratio)
Summary of the method: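 A UAS-controlled beta-lactamase reporter in ER-beta-UAS-bla HEK293T cells reports receptor activation. Compounds act for 16 hr at 37C in 2% charcoal-stripped serum, and a FRET substrate is read by fluorescence after 2 hours.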

[12] = qHTS assay to identify small molecule agonists of the androgen receptor (AR) signaling pathway in the presence of an antagonist - cell viability counter screen (AID 1259379);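 also: MDA-kb2 human breast cancer cells carrying an MMTV luciferase reporter; series mostly up to about 92 µM; nearly all actives have a fitted effect of over 25% in size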
Summary of the method: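 MDA-kb2 viability measured by CellTiter-Fluor fluorescence in the same wells as the luciferase signal; nilutamide 3.0uM final; 15-point compound titration; 16 hr at 37C.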

[13] = qHTS assay to identify small molecule agonists of the estrogen receptor beta (ER-beta) signaling pathway - cell viability counter screen (AID 1259380); also: nearly all actives have a fitted effect of over 30% in size
Summary of the method: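 Measured: luminescence from CellTiter-Glo after 30 min at room temperature, added to wells already read for the LiveBLAzer FRET reporter (2 hr substrate); ER-beta-UAS-bla HEK293T cells had 16 hr compound treatment at 37C, 5% CO2.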

[14] = qHTS assay to identify small molecule antagonists of the estrogen receptor beta (ER-beta) signaling pathway - cell viability counter screen (AID 1259382);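 also: HEK293T cells carrying ER-beta-UAS-bla reporter stimulated with estradiol; series mostly up to about 92 µM; nearly all actives have a fitted effect of over 55% in size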
Summary of the method: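 Readout: luminescence, CellTiter-Glo, same wells as bla assay. System: ER-beta-UAS-bla GripTite HEK293T, 2% charcoal-stripped FBS. Exposure: compounds plus 1nM 17-beta-estradiol, 16 hr, 37C.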

[15] = qHTS assay to identify small molecule agonists or antagonists of the thyroid stimulating hormone receptor (TSHR) signaling pathway - wild type cell line counter screen (AID 1259384; calls by dose curve)
Summary of the method: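 Counter screen in untransfected Hek293: compounds (15-point titration, triplicate) plus phosphodiesterase inhibitor Ro20-1724 added after 18 h plating; 30 min RT. Intracellular cAMP via competitive d2/cryptate immunoassay, 1 h incubation.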

[16] = molecular target: Estrogen receptor beta (Homo sapiens) (UniProt Q92731); assay: qHTS assay to identify small molecule antagonists of the estrogen receptor beta (ER-beta) signaling pathway (AID 1259378; active = well fitted inhibition curve with a large enough effect in the signal ratio in the repeat runs, not every such curve was filed as active; the % refers to the signal ratio)
Summary of the method: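 Antagonist mode: compounds added to beta-lactamase reporter HEK293T ER-beta-UAS cells stimulated with E2 (1nM final), 16 hr at 37C. LiveBLAzer B/G FRET substrate, 2 hours room temperature, fluorescence read-out.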

[17] = molecular target: Estrogen receptor (Homo sapiens) (UniProt P03372); assay: qHTS assay to identify small molecule agonists of the estrogen receptor alpha (ER-alpha) signaling pathway in the presence of an antagonist (AID 1259383; calls by dose curve; also: top concentration of the series differs between compounds; nearly all actives have a fitted effect of over 15% in size)
Summary of the method: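 Quantitative HTS confirmation: compounds titrated at 15 concentrations onto estrogen-deprived VM7Luc4E2 cells carrying a four-ERE luciferase construct, with ICI-182,780 present at 10.0nM final. Signal is luminescence after 22hr exposure.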
% is scaled to controls: 0 for no effect and ±100 for the full control effect.

Chain of Estrogen receptor (Homo sapiens) (P03372 whole entry, looked up): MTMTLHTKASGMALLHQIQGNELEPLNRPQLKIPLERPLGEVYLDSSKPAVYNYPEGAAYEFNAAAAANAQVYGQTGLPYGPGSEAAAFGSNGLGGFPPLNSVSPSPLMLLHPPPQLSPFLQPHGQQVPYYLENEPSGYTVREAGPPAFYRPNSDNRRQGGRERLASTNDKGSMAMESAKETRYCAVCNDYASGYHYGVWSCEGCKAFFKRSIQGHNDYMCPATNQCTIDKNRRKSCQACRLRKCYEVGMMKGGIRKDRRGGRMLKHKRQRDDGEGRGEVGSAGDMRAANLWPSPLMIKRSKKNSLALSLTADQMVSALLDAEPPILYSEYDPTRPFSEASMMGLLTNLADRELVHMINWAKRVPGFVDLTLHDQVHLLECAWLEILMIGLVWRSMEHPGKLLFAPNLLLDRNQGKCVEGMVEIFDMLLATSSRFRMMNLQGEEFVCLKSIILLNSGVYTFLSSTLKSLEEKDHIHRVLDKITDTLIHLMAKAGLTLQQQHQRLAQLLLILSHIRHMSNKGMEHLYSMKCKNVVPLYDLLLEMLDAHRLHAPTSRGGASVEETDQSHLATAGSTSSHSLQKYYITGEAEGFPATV
Chain of Estrogen receptor beta (Homo sapiens) (Q92731 whole entry, looked up): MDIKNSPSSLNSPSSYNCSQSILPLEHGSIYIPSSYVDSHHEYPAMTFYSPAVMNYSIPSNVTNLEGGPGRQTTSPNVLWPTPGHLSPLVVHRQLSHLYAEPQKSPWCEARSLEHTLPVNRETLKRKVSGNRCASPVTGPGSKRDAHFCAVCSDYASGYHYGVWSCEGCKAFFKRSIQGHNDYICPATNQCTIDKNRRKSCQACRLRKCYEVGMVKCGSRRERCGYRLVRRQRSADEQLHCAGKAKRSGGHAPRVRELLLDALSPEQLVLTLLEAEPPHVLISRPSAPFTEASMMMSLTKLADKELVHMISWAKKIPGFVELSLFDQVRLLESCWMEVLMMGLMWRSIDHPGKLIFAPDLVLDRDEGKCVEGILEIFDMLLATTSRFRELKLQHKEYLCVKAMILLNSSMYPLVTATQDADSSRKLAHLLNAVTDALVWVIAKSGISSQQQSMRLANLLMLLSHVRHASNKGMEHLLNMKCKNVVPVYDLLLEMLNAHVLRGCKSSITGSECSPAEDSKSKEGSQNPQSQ

CC(C)NC[C@@H](O)COc1cccc2ccccc12
inactive: Potency [1] | Potency [2] | outcome [3] | outcome [4] | Potency [5] | outcome [6] | Potency [7] | Potency [8] | Potency [9] | Potency [10] | outcome [11] | Potency [12]

OCc1ccccc1O
inactive: Potency [1] | Potency [2] | outcome [3] | outcome [4] | Potency [5] | Potency [7] | Potency [8] | Potency [9] | Potency [10] | Potency [12] | Potency [13] | outcome [14] | outcome [15]

CC(=O)Oc1cc(C(C)C)c(OCCN(C)C)cc1C
inactive: Potency [1] | Potency [2] | outcome [3] | outcome [4] | Potency [5] | outcome [6] | Potency [7] | Potency [8] | Potency [9] | Potency [10] | outcome [11] | Potency [16] | Potency [12] | Potency [13] | outcome [14] | outcome [15]

Oc1ccccc1C=NCc1ccccc1
inactive: Potency [1] | Potency [2] | outcome [3] | outcome [4] | Potency [5] | outcome [6] | Potency [8] | Potency [9] | Potency [10] | outcome [11] | Potency [16] | Potency [12] | Potency [13] | outcome [14] | outcome [15]

CCN(CC)CCOc1ccc(Cc2ccccc2)cc1
inactive: Potency [1] | Potency [2] | outcome [3] | outcome [4] | Potency [5] | outcome [6] | Potency [7] | Potency [9] | Potency [12] | outcome [14] | Potency [17] | outcome [15]

CC1(C)O[C@@H]2C[C@H]3[C@@H]4CCC5=CC(=O)CC[C@]5(C)[C@@]4(F)[C@@H](O)C[C@]3(C)[C@]2(C(=O)CCl)O1
active: Potency [9] 13.3 µM
inactive: Potency [1] | Potency [2] | outcome [3] | outcome [4] | Potency [5] | outcome [6] | Potency [8] | outcome [11] | Potency [12] | outcome [14] | Potency [17] | outcome [15]

O=C1N(c2ccccc2)c2ccccc2C1(Cc1ccncc1)Cc1ccncc1
inactive: Potency [1] | Potency [2] | outcome [3] | outcome [4] | Potency [5] | outcome [6] | Potency [7] | Potency [8] | Potency [10] | outcome [11] | Potency [16] | Potency [12] | outcome [14] | Potency [17]

CCN(CC)CCNC(=O)COc1ccc(Cl)cc1
inactive: Potency [1] | Potency [2] | outcome [3] | outcome [4] | Potency [5] | outcome [6] | Potency [7] | Potency [8] | Potency [9] | Potency [10] | Potency [12] | Potency [13] | outcome [14] | Potency [17] | outcome [15]

CCCNC(C)(C)COC(=O)c1ccccc1
inactive: Potency [1] | Potency [2] | outcome [3] | outcome [4] | Potency [5] | Potency [7] | Potency [8] | Potency [9] | Potency [10] | Potency [12] | Potency [13] | outcome [14] | Potency [17] | outcome [15]

O=c1[nH]cnc2c1ncn2[C@@H]1O[C@H](CO)[C@@H](O)[C@H]1O
inactive: Potency [1] | Potency [2] | outcome [3] | outcome [4] | Potency [5] | outcome [6] | Potency [7] | Potency [8] | Potency [9] | Potency [10] | outcome [11] | Potency [16] | Potency [12] | Potency [13] | outcome [14] | outcome [15]

NC1=NCC2c3ccccc3Cc3ccccc3N12 (stereo not drawn)
inactive: Potency [1] | Potency [2] | outcome [3] | outcome [4] | Potency [5] | outcome [6] | Potency [8] | Potency [9] | Potency [12] | Potency [13] | outcome [14]

CCOC(=O)c1ccccc1O
inactive: Potency [1] | Potency [2] | outcome [3] | outcome [4] | Potency [5] | outcome [6] | Potency [8] | Potency [9] | outcome [11] | Potency [16] | Potency [12] | Potency [13] | outcome [14] | outcome [15]

CN1C(=O)CC(c2ccccc2)C1=O (stereo not drawn)
inactive: Potency [1] | Potency [2] | outcome [3] | outcome [4] | Potency [5] | outcome [6] | Potency [8] | Potency [9] | Potency [10] | Potency [12] | Potency [13] | outcome [14] | outcome [15]

O=C(O)[C@@H](O)[C@H](O)[C@H](O)[C@@H](O)C(=O)O
inactive: Potency [1] | Potency [2] | outcome [3] | outcome [4] | Potency [5] | outcome [6] | Potency [7] | Potency [8] | Potency [9] | Potency [10] | Potency [12] | Potency [13] | outcome [14] | outcome [15]

CC(C)NCC(O)COc1ccc(CCOCC2CC2)cc1 (stereo not drawn)
inactive: Potency [1] | Potency [2] | outcome [3] | outcome [4] | Potency [5] | outcome [6] | Potency [7] | Potency [8] | Potency [9] | Potency [10] | outcome [11] | Potency [16] | Potency [12] | Potency [13] | outcome [14]

CC(C)(CO)[C@@H](O)C(=O)NCCC(=O)O
inactive: Potency [1] | Potency [2] | outcome [3] | outcome [4] | Potency [5] | outcome [6] | Potency [7] | Potency [8] | Potency [9] | Potency [10] | Potency [12] | Potency [13] | outcome [14] | Potency [17] | outcome [15]

NC(=O)Cc1cccc(C(=O)c2ccccc2)c1N
inactive: Potency [1] | Potency [2] | outcome [3] | PLD induction [4] -0.295% [at 7.66 µM] | Potency [5] | outcome [6] | Potency [7] | Potency [9] | Potency [10] | outcome [11] | Potency [16] | Potency [12] | Potency [13] | outcome [14]

C[C@@H]1CN(c2c(F)c(N)c3c(=O)c(C(=O)O)cn(C4CC4)c3c2F)C[C@H](C)N1
inactive: cytotoxicity increase [1] 0.794% [at 15.8 µM] | activity change, negative = cytotoxicity [2] 1.55% [at 19 µM] | viability change, negative = cytotoxic [3] 0.0147% [at 19 µM] | outcome [4] | activity change, negative = inhibition [5] -1.07% [at 19 µM] | activity change, negative = cytotoxicity [6] 4.84% [at 19 µM] | viability change, negative = cytotoxic [7] 1.22% [at 19 µM] | viability change, negative = cytotoxic [8] 0.364% [at 19 µM] | activity change [9] -0.971% [at 18.9 µM, stronger effect = higher value] | activity change, negative = inhibition [10] 23.6% [at 19 µM] | activation [11] 3.1% [at 19 µM] | activity, negative = inhibition [16] 17% [at 19 µM] | activity change, negative = cytotoxicity [12] 2.69% [at 19 µM] | activity change, negative = cytotoxicity [13] 6.77% [at 19 µM] | activity change, negative = cytotoxicity [14] 5.91% [at 19 µM] | activation [17] 0.0574% [at 19 µM] | cAMP activity change [15] 4.73% [at 18.9 µM]
